Molecules are shown by their SMILES. Inconclusive results are not listed. Active and inactive are the calls of the source. The calls were made as follows: active = hit-call score of the fitted dose curve at least 0.9, where 1 is the maximum; inconclusive = response in the unintended direction; inactive = score below 0.9.

Experimental findings from PubChem BioAssay AID2284358 (EPA ToxCast) are described below.

Sequence of zebrafish Retinoid X Receptor beta (RXRb), rxrba (gene 30530) (Q7SYN5 whole entry, looked up): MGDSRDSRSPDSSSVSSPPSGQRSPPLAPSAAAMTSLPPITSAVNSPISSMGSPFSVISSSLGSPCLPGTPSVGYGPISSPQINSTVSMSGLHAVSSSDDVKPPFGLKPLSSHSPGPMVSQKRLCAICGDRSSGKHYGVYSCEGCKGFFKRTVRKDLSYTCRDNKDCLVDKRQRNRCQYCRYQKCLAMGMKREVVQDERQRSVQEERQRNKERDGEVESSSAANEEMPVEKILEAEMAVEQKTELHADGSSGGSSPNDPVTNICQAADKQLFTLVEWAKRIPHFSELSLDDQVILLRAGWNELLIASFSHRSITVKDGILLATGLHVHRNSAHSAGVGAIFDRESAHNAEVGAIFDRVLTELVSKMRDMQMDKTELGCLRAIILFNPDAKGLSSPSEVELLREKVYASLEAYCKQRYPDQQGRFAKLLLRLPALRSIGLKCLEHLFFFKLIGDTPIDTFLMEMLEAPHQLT

The experiment has as its target zebrafish Retinoid X Receptor beta (RXRb), rxrba (gene 30530) (UniProt Q7SYN5). Nature of the experiment: ATG_zfRXRb_EcoTox2: Attagene TRANS-FACTORIAL EcoTox-2 HepG2 Assay for zebrafish Retinoid X Receptor beta (RXRb). The procedure: ATG_EcoTox2 is a cell-based, multiplexed assay created by modifying the existing Attagene TRANS-FACTORIAL system to include a panel of nuclear receptors from some or all the following species: human (Homo sapiens), african clawed frog (Xenopus laevis), rainbow trout (Oncorhynchus mykiss), japanese medaka (Oryzias latipes), and zebrafish (Danio rerio). The ECOTOX2-FACTORIAL format uses HepG2, a human liver cell line, with measurements taken at 24 hours after chemical dosing in a 24-well plate. ATG_zfRXRb_EcoTox2 is one of 29 assay components calculated in the ATG_EcoTox2 assay. It is designed to make measurements of mRNA induction, a form of inducible reporter, as detected with fluorescence intensity signals by Reverse transcription polymerase chain reaction (RT-PCR) and Capillary electrophoresis technology.The assay endpoint ATG_zfRXRb_EcoTox2 was analyzed in the positive analysis fitting direction relative to DMSO as the negative control and baseline of activity. Using a type of inducible reporter, measures of mRNA for gain-of-signal activity can be used to understand the reporter gene at the transcription factor-level as they relate to the gene RXRb. Furthermore, this assay endpoint can be referred to as a primary readout, because this assay has produced multiple assay endpoints where this one serves a reporter gene function. […]
Human liver HepG2 cells are transiently transfected with multiple reporter transcription units (MRTUs) in 6-well plates using FuGene 6 reagent (Roche; 3 ml FuGene/1 mg DNA). […] A major difference between the CIS and TRANS system is that in CIS activities of endogenous TFs are measured, whereas the TRANS assay evaluates changes in activities of exogenous, chimeric NR-Gal4 proteins. […] The fragments were purified using Qiaquick PCR columns (Qiagen), analyzed on an ABI 3130xL genetic analyzer (Applied Biosystems) with peak positions identified by using a set of X-rhodamine (ROX)-labeled MapMarker1000 molecular weight standards (BioVentures). […]
For the compound `O=P(Oc1ccccc1)(Oc1ccccc1)Oc1ccccc1`, the outcome was inactive.

Turning to `O=S(=O)(O)C(F)(F)C(F)(F)C(F)(F)C(F)(F)C(F)(F)C(F)(F)F`, the result was inactive. Turning to `[Cl][Sn]([c]1ccccc1)([c]1ccccc1)[c]1ccccc1`, the AC50 was 95.2 nM (active).

The term AC50 denotes the concentration at which the activity in the assay is half-maximal.
